Pf growth 96h: Primary qHTS for delayed death inhibitors of the malarial parasite plastid, 96 hour incubation | Potency, µM (doses to about 28.7 µM), inactives show top-dose activity change, negative = inhibition, usual class: inhibitors | P. falciparum luciferase reporter growth, 96 h | 320,000 compounds, 6.9% hits | AID 504834, 2011; note: potency is the fitted concentration of half-maximal effect; % is set by controls: 0 for no effect and ±100 for the full control effect
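Infected RBCs, 2% Hct / 0.05% parasitemia final; luciferase-reporter P. falciparum; cpd 96 h, 37 C, 5% CO2; luciferase detection reagent; luminescence.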
Shiga toxin inh: A qHTS for Small Molecule Inhibitors of Shiga Toxin; inhibition, % at 38.7 µM; 290,000 compounds, 9.2% hits; Vero cells, Shiga toxin protein synthesis inhibition reporter; AID 2315, 2010; in the data active = inhibition mostly above about 28%, no sharp cut-off; inactive = mostly below about 43%; note: 0% is about no effect
CHX counter: Cycloheximide Counterscreen for Small Molecule Inhibitors of Shiga Toxin | 300,000 compounds, 12% hits | max response, % | cell reporter, cycloheximide protein synthesis inhibition counterscreen | AID 2314, 2010; in the data active = max response mostly above about 13%, no sharp cut-off; inactive = mostly below about 14%; note: read at 38.3 µM for the half of the compounds with a filed dose; 0% is about no effect
LmPK inhibitor: qHTS Assay for Inhibitors of Leishmania Mexicana Pyruvate Kinase (LmPK) | 290,000 compounds, 0.37% hits | purified LmPK, Kinase-Glo ATP luminescence, 1 h | Potency, µM (titrated, usually from 57.5 µM), for inactives: top-dose activity change, negative = inhibition, usual class: inhibitors | AID 1721, 2009 | Q27686; note: potency is the fitted concentration of half-maximal effect; % is set by controls: 0 for no effect and ±100 for the full control effect
Target sequence (Q27686 whole entry, looked up): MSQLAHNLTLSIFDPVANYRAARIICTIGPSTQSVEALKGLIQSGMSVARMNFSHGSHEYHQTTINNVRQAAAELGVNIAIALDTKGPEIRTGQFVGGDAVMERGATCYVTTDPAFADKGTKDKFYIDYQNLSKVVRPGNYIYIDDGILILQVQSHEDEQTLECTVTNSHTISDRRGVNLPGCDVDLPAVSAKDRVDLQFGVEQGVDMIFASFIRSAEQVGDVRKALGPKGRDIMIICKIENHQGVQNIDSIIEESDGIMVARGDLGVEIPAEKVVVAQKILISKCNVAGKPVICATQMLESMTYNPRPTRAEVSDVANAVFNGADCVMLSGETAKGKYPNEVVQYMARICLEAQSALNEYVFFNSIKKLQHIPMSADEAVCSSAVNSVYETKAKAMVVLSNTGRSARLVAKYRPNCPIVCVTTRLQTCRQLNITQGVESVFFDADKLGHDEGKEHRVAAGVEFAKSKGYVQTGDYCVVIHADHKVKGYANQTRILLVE
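Kinase-Glo luminescence read after 1 h RT reaction of 0.1 nM LmPK with 0.5 mM PEP and 0.1 mM ADP. Activity scaled between uninhibited and enzyme-free controls.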
Pf growth 48h: Primary qHTS for delayed death inhibitors of the malarial parasite plastid, 48 hour incubation | P. falciparum luciferase growth in erythrocytes, 48 h | Potency, µM (titrated, usually from 28.7 µM), without a hit: top-dose activity change, negative = inhibition, actives largely listed as inhibitors | AID 504832, 2011 | 310,000 compounds, 5.9% hits; note: potency is the fitted concentration of half-maximal effect; % is set by controls: 0 for no effect and ±100 for the full control effect
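Luminescence readout; reporter = integrated firefly luciferase in P. falciparum. RBC culture at 2% hematocrit, 0.1% parasitemia final, 37 C/5% CO2; decreased signal taken as growth inhibition.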
Starred values were filed as active, the others as inactive; ? = inconclusive; / = no result given. A selection: hits, their analogues and other compounds. The true share with any hit is near 22%. Unless noted, calls come from the whole dose curve; as a rule, active = well fitted inhibition curve with a large enough effect; inconclusive = small, poorly fitted or top-dose-only effect, or another doubt; inactive = no such curve, though single readings can be large or run the other way.

SMILES	Pf growth 96h	Shiga toxin inh	CHX counter	LmPK inhibitor	Pf growth 48h
O=C(N/N=C/c1ccc2c(c1)OCO2)C(=O)Nc1ccccc1	85%	24	1	3%	58%
O=c1c(=NNc2ccccc2Cl)c(=O)c2ccccc12	74%	83*	41*	16µM*	364%
CCCCCCCCCCOCC(O)CN (stereo not given)	12µM*	/	/	/	?
CCc1ccc(-c2csc3nc[nH]c(=O)c23)cc1	?	15	22*	-2%	24%
CCOC(=O)Cn1cnc2c(cnn2-c2ccc(OC)cc2)c1=O	?	60*	29*	-5%	8%
CCOC(=O)c1sc(-c2ccc(OC)cc2)cc1NC(C)=O	98%	3	-2	1%	10%
COC(=O)C1=C(c2cccc(OCc3ccccc3)c2)C[C@@H]2CC[C@H]1N2C(=O)NCc1cccc(F)c1	?	/	/	/	8.3µM*
Oc1ccc(/C=N/Nc2nn3cnnc3c3ccccc23)cc1	19%	20	8	14µM*	61%
CCCc1ccc(-c2ccc(-c3noc(-c4ccncc4)n3)cc2)nc1	10µM*	-1	-1	7%	0%
O[C@@H](c1cc(C(F)(F)F)nc2c(C(F)(F)F)cccc12)[C@H]1CCCCN1	0.015µM*	/	/	/	0.033µM*
CCOC(=O)Cn1cnc2c(cnn2-c2ccc(Cl)cc2)c1=O	?	36	36*	3%	?
CC1CC(C)CN(C(=O)COC(=O)c2c[nH]c3ccccc23)C1 (stereo not given)	27%	/	/	/	8%
Cc1cc(NC(=O)CSCC(=O)Nc2nc3ccccc3[nH]2)no1	27%	/	/	/	20%
Fc1ccc(-c2nnc3ccc(N4CCc5ccccc5C4)nn23)cc1	17%	-12	-6	15%	/
Cc1ccc(CNS(=O)(=O)c2c(C(=O)N3CCCCC3)c(C)n(C)c2C)cc1	-13%	3	-2	10%	16%
O=C1c2ccccc2NC2(CCCCC2)N1c1ccc(O)cc1	30%	29	14*	-9%	36%
Cn1c(=O)n(CCO)c(=O)c2c1nc(Br)n2Cc1ccccc1	-24%	-7	-2	-2%	-85%
COc1ccc2[nH]c3c(c2c1)CCN=C3C	?	/	/	/	9.3µM*
COc1ccc([N+](=O)[O-])cc1NC(=O)c1cn(-c2ccc(C)c(C)c2)c(=O)c2ccccc12	12µM*	-2	-1	2%	-8%
O=c1nc(Nc2ccc([N+](=O)[O-])cc2)[nH]c(=O)[nH]1	-8%	-3	-1	-7%	/
CCN(CC(=O)Nc1cc(S(=O)(=O)N2CCOCC2)ccc1Cl)Cc1ccccc1	12µM*	/	/	/	12µM*
Nc1ncnc2c1C1(CCCCC1)Cc1ccccc1-2	8.3µM*	-12	-3	2%	-16%
COc1ccc(OC)c(N2Cc3ccccc3C2)c1	12µM*	3	-1	3%	5.9µM*
COc1cc(Cl)c(CN2CCC(CO)(CCOc3ccccc3)CC2)cc1OC	?	-12	-3	-4%	?
COc1cc(OC)c(/C=N/n2c(C)nnc2C)c(OC)c1	0%	-2	6	-2%	-2%
SMILES	Pf growth 96h	Shiga toxin inh	CHX counter	LmPK inhibitor	Pf growth 48h
COc1cccc(/C=N/Nc2ncnc3c2[nH]c2ccc(C)cc23)c1OC	?	23	1	-6%	?
CCOC(=O)N1CCC(N2Cc3cccc(C(=O)Nc4ccc(OCC)cc4)c3C2=O)CC1	?	-7	-3	0%	?
OCCC1CN(CC2CCCCC2)CCN1C1CCCC1 (stereo not given)	-14%	/	2	6%	1%
CC1CCN(c2nc(CN3CCCCC3)nc3scc(-c4ccccc4)c23)CC1	1.5µM*	18	-2	4%	2.3µM*
Cc1ccc(S(=O)(=O)CCC(=O)OCC(=O)NC(=O)c2ccccc2)cc1	13%	/	/	/	2%
COc1cc(NC(=O)C2CCN(S(=O)(=O)c3ccc(N4CCCC4=O)cc3)CC2)cc(OC)c1	9.3µM*	-1	-2	5%	-27%
CC(C)(C)OC(=O)N1CCC(NC(=O)c2ncn(Cc3ccccc3)c2C(=O)NC2CCN(C(=O)OC(C)(C)C)CC2)CC1	?	/	/	/	5.2µM*
Clc1ccc(CS[C@@H](Cn2ccnc2)c2ccc(Cl)cc2Cl)cc1	2.3µM*	/	/	/	5.1µM*
COc1ccc(NC2CCCN(C(=O)CCc3ccncc3)C2)cc1OC (stereo not given)	-23%	-12	45*	5%	0%
COc1cc(C(=O)NCc2ccc(-c3nc4ccccc4o3)cc2)cc(OC)c1OC	82%	11	19	2%	33%
CN1CCN(NC(=O)c2ccc(Cl)c([N+](=O)[O-])c2)CC1	/	-22	0	3%	-9%
COCCCn1c(=O)c2ccccc2n(CC(=O)N2CCCc3ccccc32)c1=O	-1%	-11	-8	-1%	?
Cc1ccc(C)c(NC(=O)CCC(=O)NNC(=O)c2cccc([N+](=O)[O-])c2)c1	34%	-4	0	3%	29%
CC1CCN(c2ccc(C(=O)O)cc2N)CC1	3.3µM*	-14	25*	-9%	35%
CC1COC(=O)C(NNc2ccc(Cl)c(Cl)c2)=N1 (stereo not given)	11%	38	10	6%	21%
O=C(NCc1ccccc1)C1=C[C@@H](c2ccccc2)C[C@@H](OCc2ccc(CO)cc2)O1	9.3µM*	22	2	-1%	?
CCOc1ccc(C(=O)NCCN2CCCCC2)c(OCC)c1	89%	12	-1	0%	?
COc1cc(S(=O)(=O)NCc2ccccn2)c(OC)cc1Cl	9.3µM*	-6	-2	1%	-23%
COc1ccc(C2=NN(C(=O)c3ccccc3)C(c3ccc(OC)c(OC)c3)C2)c(O)c1 (stereo not given)	10µM*	-4	-4	-6%	10µM*
COc1ccc2c(c1)nc(N)n2Cc1ccccc1	33%	1	0	1%	?
Brc1cc2c(cc1/C=N/Nc1nc3ccccc3s1)OCO2	203%	28*	21*	4%	98%
O=C(CN1CCC(n2nnc3cc(C(F)(F)F)ccc32)CC1)Nc1ccc2c(c1)CCC2	?	-6	-6	4%	/
CC(=O)c1c(O)cccc1O	/	-15	-12	/	/
CCc1noc(C)c1C(=O)Nc1cccc2ncccc12	?	7	16	-10%	10%
OC1C2CN3CCN(C2)CC1(Cc1ccccc1)C3 (stereo not given)	?	-8	-3	3%	23%
Cc1ccc(S(=O)(=O)N2CCN(C(=O)COC(=O)/C=C/c3ccccc3)CC2)c(C)c1	-18%	/	/	/	-29%
COc1ccc(C(=O)NNC(=O)C2CCN(S(=O)(=O)c3ccc(C)cc3)CC2)cc1	?	12	-4	4%	-25%
CCOC(=O)C1C(=O)N(C)C2(C)CC1c1ccccc1O2 (stereo not given)	?	-4	-3	10%	7%
